{"source": "PubChem BioAssay", "data": [{"biological_target": "Alpha-bungarotoxin (Bungarus multicinctus) (UniProt P60615)", "sequence (P60615 whole entry, looked up)": "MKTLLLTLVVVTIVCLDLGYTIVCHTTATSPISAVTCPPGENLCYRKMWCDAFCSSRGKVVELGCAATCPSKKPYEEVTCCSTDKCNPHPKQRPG", "experiment": "compounds binding labelled alpha-BTX control protein – biochemical, small-molecule microarray, Alexa647 label, 635/667 nm fluorescence, artefact control for SMM control protein annotation, profiling panel (AID 1117)", "details": "alpha-BTX-A647 binding fluorescence, higher = more signal", "values": [{"smiles": "CC(C)[Si]1(C(C)C)OCc2cc(C3CC3)nc(-c3ccc(Oc4ccccc4)cc3)c21", "composite z-score": -0.336}, {"smiles": "O=C1NC(=O)C2C1C=CC(C(O)c1ccco1)N2Nc1ccc(Cl)cc1Cl", "note": "(stereo not given)", "composite z-score": 0.396}, {"smiles": "Cc1ccc(N2C(=O)c3ccccc3[C@@H](C(=O)NCCCN(C)C)[C@@H]2c2ccc(CO)cc2)nc1", "composite z-score": 0.14}, {"smiles": "CCCCCCc1nc(Cc2cc(OC)c(OC)c(OC)c2)cc2c1[Si](C(C)C)(C(C)C)OC2", "composite z-score": -0.0869}, {"smiles": "CCOC(=O)C1=C[C@@H](C(C)(C)C)N(S(=O)(=O)c2ccc(C)cc2)[C@H]1c1cccc2ccccc12", "composite z-score": 0.657}, {"smiles": "COc1cc2c(cc1O)C(c1cccs1)N(Cc1cc3c(cc1Br)OCO3)CC2", "note": "(stereo not given)", "composite z-score": 2.08}, {"smiles": "C=CCNC(=O)[C@@H]1[C@H]2C(=O)O[C@H](c3ccccc3)[C@H](c3ccccc3)N2[C@H](c2ccccc2OCCO)[C@@]12C(=O)Nc1ccc(C#CCC(C(=O)OC)C(=O)OC)cc12", "composite z-score": 0.894}, {"smiles": "C=CCN1C(=O)[C@]2(CCS(=O)(=O)c3ccccc3)N=C(c3ccc(OCCCO)cc3)O[C@@H]2c2ccccc21", "composite z-score": 1.2}, {"smiles": "CC(c1ccccc1)C(O)C1C=CC2C(=O)N(C)C(=O)C2N1Nc1ccccc1", "note": "(stereo not given)", "composite z-score": 2.06}, {"smiles": "N#Cc1ccc(NN2C(C(O)c3ccc(Br)cc3)C=CC3C(=O)N(c4ccccc4)C(=O)C32)cc1", "note": "(stereo not given)", "composite z-score": 2.36}, {"smiles": "COc1ccc([Si](C)(C)[C@@H]2[C@@H](CCO)O[C@]3(C(=O)N(Cc4cccc(NC(=O)[C@H](C)O)c4)c4ccccc43)[C@H]2C)cc1", "composite z-score": 0.756}, {"smiles": "CCCCC(CC)C(O)C1C=CC2C(=O)N(C)C(=O)C2N1Nc1ccccc1", "note": "(stereo not given)", "composite z-score": 1.34}, {"smiles": "COCCOC(=O)N1C(=O)[C@@]2(c3cc(C#CCCO)ccc31)[C@H](c1ccc(OCCO)cc1)N1[C@H](c3ccccc3)[C@H](c3ccccc3)OC(=O)[C@H]1[C@@H]2C(=O)Nc1nc2ccccc2s1", "composite z-score": 1.96}, {"smiles": "[N-]=[N+]=NCc1ccccc1[C@@H]1OC(c2ccc(OCCCO)cc2)=N[C@]1(CCS(=O)(=O)c1ccccc1)C(=O)O", "composite z-score": 1.17}, {"smiles": "O=C1C[C@]2(c3ccc([N+](=O)[O-])cc3)C(=O)N(C3CC3)c3cc(CO)ccc3[C@H]2N1CC12CC3CC(CC(C3)C1)C2", "composite z-score": -0.444}, {"smiles": "CCCC[C@@H]1C[C@H]1[C@@H](NC(=O)c1cccs1)c1ccccc1C(F)(F)F", "composite z-score": 0.881}, {"smiles": "O=C(Cc1ccccc1)[C@H]1C2C=CCCC(c3ccccc3)=C2CN1Cc1ccccc1", "note": "(stereo not given in full)", "composite z-score": -0.0051}, {"smiles": "COC(=O)[C@]1(CCS(=O)(=O)c2ccccc2)N=C(c2ccc(OCCCO)cc2)O[C@@H]1c1ccccc1N=[N+]=[N-]", "composite z-score": 2.06}, {"smiles": "COCCOC(=O)N1C(=O)[C@@]2(c3cc(C#CC4=CCCCC4)ccc31)[C@H](c1ccccc1OCCO)N1[C@H](c3ccccc3)[C@H](c3ccccc3)OC(=O)[C@H]1[C@@H]2C(=O)N1CCN(c2ncccn2)CC1", "composite z-score": 0.511}, {"smiles": "CN(C)C(=O)[C@@]1(Cc2ccccc2)N=C(c2ccc(OCCCO)cc2)O[C@H]1c1ccccc1", "composite z-score": 0.907}, {"smiles": "COc1ccc(C#Cc2ccc3c(c2)[C@]2(C(=O)N3)[C@H](C(=O)O)[C@H]3C(=O)O[C@H](c4ccccc4)[C@H](c4ccccc4)N3[C@@H]2c2ccc(O)cc2)cc1", "composite z-score": -0.204}, {"smiles": "CCCCC[C@H]1OC[C@@]23C=C(Br)[C@@H](CC12)[C@@]1(CO1)C3=O", "note": "(stereo not given in full)", "composite z-score": -0.284}, {"smiles": "CC1CC/C=C\\[C@H]2OC34C=CCN(c5ccc(Cl)cc5)C(=O)[C@H]3N(C(C)CO)C(=O)[C@]4(C)C2C(=O)O1", "note": "(stereo not given in full)", "composite z-score": -0.664}, {"smiles": "COc1cc2c(cc1O)C(C1CC1)N(Cc1cccc(OC(F)(F)F)c1)CC2", "note": "(stereo not given)", "composite z-score": -0.41}, {"smiles": "COc1cc(C(O)C2C=CC3C(=O)N(C)C(=O)C3N2Nc2ccccc2)cc(OC)c1OC", "note": "(stereo not given)", "composite z-score": 0.469}, {"smiles": "[N-]=[N+]=NCc1ccccc1[C@H]1OC(c2ccc(OCCCO)cc2)=N[C@@]1(Cc1ccccc1N=[N+]=[N-])C(=O)NCC(O)CO", "note": "(stereo not given in full)", "composite z-score": 1.08}, {"smiles": "COC(=O)[C@@]1(Cc2ccc(OC)cc2)[C@H]2c3cc(C(=O)N(C)C)n(Cc4ccc(OC(F)(F)F)cc4)c3C[C@H]2CN1C(=O)c1ccccc1", "composite z-score": -0.114}, {"smiles": "C=C(/C(=C/C[C@H](OC(C)=O)c1ccc(CO)o1)c1cnc2ccccc2c1)C(C)C", "composite z-score": 2.15}, {"smiles": "Cc1ccc(S[C@]2(C(=O)NCc3ccccc3)CC(=O)N(C3CCCCC3)[C@@H]2c2ccc(CO)cc2I)cc1", "composite z-score": 0.604}, {"smiles": "COc1ccc([Si](C)(C)[C@@H]2[C@@H](CC(=O)N3Cc4ccccc4C[C@H]3CO)O[C@]3(C(=O)N(Cc4ccc(N5C(=O)c6cccc7cccc5c67)cc4)c4ccccc43)[C@H]2C)cc1", "composite z-score": 0.964}]}]}
